Compounds with a hit are over-represented: about 3.6% of the library has one in this group of screens.
Pf apPOL inh – Pf-apPOL DNA polymerase inhibition. Recombinant Pf-apPOL, molecular beacon fluorescence, 1.5 h. inhibition, % at 10 µM. hit rate 0.25% among 210,000
mHTT-CaM PPI inh – inhibitors of human mutant huntingtin-calmodulin interaction; P42858; AlphaScreen His-mHTT/GST-CaM binding, luminescence; inhibition, % at 15 µM; hit rate 3.6% among 190,000;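 note: 0% = both proteins with DMSO and 100% = one protein alone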
An asterisk follows results filed as active; . = no result given. Cut-off read from the data, not from the text of the source: active = inhibition above about 50%; inactive = the rest.

SMILES	Pf apPOL inh	mHTT-CaM PPI inh
COc1cc([N+](=O)[O-])ccc1N=Cc1nc(-c2ccc(C)cc2)oc1O	2.3	-4.0
O=C(COc1ccc(Br)cc1Cl)Nc1cccc([N+](=O)[O-])c1	-6.9	-4.7
CC(C)CC1C(=O)N(Cc2cn(Cc3ccco3)nn2)CCS(=O)(=O)N1Cc1ccc(-c2ccc(F)nc2)cc1 (configuration not stated)	-5.5	60.3*
COc1ccc(N=C2NC(=O)CC(C(=O)Nc3cc(C(F)(F)F)ccc3Cl)S2)cc1 (configuration not stated)	-10.9	78.0*
COCC(=O)N1CCCc2ccc(NS(=O)(=O)c3ccc(Cl)s3)cc21	-4.5	-7.6
CCc1ccc(C(C)NC(=O)C2CCN(c3nnc(-c4ccc(OC)cc4)o3)CC2)cc1 (configuration not stated)	4.4	13.3
OC(CN1CCOCC1)Cn1c2ccc(Br)cc2c2cc(Br)ccc21 (configuration not stated)	-14.3	91.0*
Cc1ccccc1CS(=O)(=O)CCC(=O)NC(C)C	-15.2	-2.0
Cc1ccccc1OCC(=O)N1CCN(C2=CC3=NCC(C)N3C=N2)CC1 (configuration not stated)	0.8	99.5*
Cc1ccc(NC(=O)c2cn(C)c(=O)c3ccccc23)c(Br)c1	-8.9	10.0
O=C(Cn1c(=O)oc2ccccc21)N1CCN(c2nc3ccc([N+](=O)[O-])cc3s2)CC1	-6.4	3.4
COc1cc(C(CC(=O)N2CCOCC2)c2c(OC)cc(OC)c3c(-c4ccccc4)cc(=O)oc23)cc(OC)c1OC (configuration not stated)	-6.2	47.0
COC(=O)C1=C(Sc2ccc(Cl)cc2)CSC1	-0.7	.
CC(=O)[C@]1(O)Cc2c(O)c3c(c(O)c2[C@@H](O[C@H]2C[C@H](N)[C@H](O)[C@H](C)O2)C1)C(=O)c1ccccc1C3=O	50.2*	.
O=C(NCc1ccccc1C(F)(F)F)C1CCN(c2nnc(-c3ccccc3)o2)CC1	2.0	3.4
Cc1cccc(C2=NN(c3ccc(Br)cc3)[C@@H](C(=O)N3CCOC3=O)[C@@H]2c2ccc(F)cc2)c1	-7.3	76.2*
CC=Cc1ccc(OCC(O)CNC(C)(C)CC(C)(C)C)c(OC)c1 (configuration not stated)	-37.5	19.9
O=C(O)CCCC(=O)Nc1ccc(Br)cc1-c1nc2ccccc2[nH]c1=O	-1.2	-7.1
Cc1cc(C)c(NC=C2C(=O)OC(C)(C)OC2=O)c(C)c1	-1.2	-1.0
CC(C)CC1C(=O)N(Cc2cn(CCC3OCCO3)nn2)CCS(=O)(=O)N1Cc1ccc(-c2ccc(Cl)c(Cl)c2)cc1 (configuration not stated)	-4.8	71.8*
CCOc1cccc2cc(C(=O)Nc3ccc(Cl)cc3Cl)c(=N)oc12	3.9	-1.0
O=[N+]([O-])c1ccc2nc(Nc3ccc(Cl)c(Cl)c3)c(Nc3ccc(Cl)c(Cl)c3)nc2c1	.	-3.2
Clc1ccc(SCC=CCSc2ccc(Cl)cc2)cc1	-1.5	.
O=C(c1ccc2c(c1)C1C=CCC1C(c1ccc([N+](=O)[O-])cc1)N2)N1CCCC1 (configuration not stated)	-16.8	48.1
CNc1nccc(N2CCC(CC(=O)N3CCN(c4cccc(C)c4)CC3)CC2)n1	2.5	11.4
SMILES	Pf apPOL inh	mHTT-CaM PPI inh
O=C1/C(=C/c2ccc([N+](=O)[O-])cc2)C=C(c2ccccc2)N1c1ccccc1	-4.5	4.0
COc1ccc(C2/C=C\CN(S(=O)(=O)c3ccc(-c4ccccc4)cc3)CC(=O)N2Cc2ccc(F)cc2)cc1 (configuration not stated)	-0.7	-3.0
COc1ccc(C(O)=C2C(=O)C(=O)N(CCN(C)C)C2c2cc(OC)c(OC)c(OC)c2)cc1 (configuration not stated)	-5.5	-7.1
Nc1ccc(C(=O)Nc2ccc(-c3nc4ccc(NC(=O)c5ccc(N)cc5)cc4[nH]3)cc2)cc1	-27.1	52.2*
CCOc1ccccc1NC(=O)c1c(NCc2cccnc2)sc2c1CCC(C)C2 (configuration not stated)	-17.7	25.0
CC(=O)NC1=NN(C(C)=O)C(C)(c2ccc(-c3ccccc3)cc2)S1 (configuration not stated)	-5.1	51.0*
COc1ccc(-n2nc(C(=O)NCC(=O)NCc3ccccc3)c3ccccc3c2=O)cc1Cl	-6.1	98.0*
O=C1NC(=Nc2cccc(Cl)c2Cl)S/C1=C\c1ccc(O)c(O)c1	-1.8	83.0*
CC(NC(=O)CCn1c(=O)[nH]c2ccsc2c1=O)C12CC3CC(CC(C3)C1)C2 (configuration not stated)	7.6	3.0
COc1ccc(C2/C=C\CN(Cc3ccco3)CC(=O)N2Cc2ccc(F)cc2)cc1 (configuration not stated)	-4.1	60.6*
Cc1cc(C)c(OCC(O)Cn2cnc3cc(C)c(C)cc32)c(C)c1 (configuration not stated)	1.7	85.1*
CC(=O)NC(c1ccc(N(C)C)cc1)c1cc(Cl)c2cccnc2c1O (configuration not stated)	-4.7	96.0*
CN(CC(=O)N1N=C(c2ccccc2Cl)CC1c1ccc(F)cc1)C(=O)C1CC1 (configuration not stated)	0.2	4.9
CC(C)C(=O)Nc1cnc(-c2ccc(Cl)cc2)nc1	-2.0	-3.9
CCc1nnc(NC(=O)c2ccc(S(=O)(=O)N3CCc4ccccc4C3)cc2)o1	-5.8	55.0*
CSc1nnc2c(n1)OC(c1ccc(Br)cc1)N(C(C)=O)c1ccccc1-2 (configuration not stated)	-6.1	75.0*
N#Cc1c(N)nc(SCC(=O)c2ccc([N+](=O)[O-])cc2)c(C#N)c1-c1ccccc1	-1.2	15.0
O=[N+]([O-])c1cc(C=Nc2c(-c3ccco3)nc3ccccn23)ccc1Br	-1.0	18.0
O=C(Cc1ccsc1)N1CCN(c2nc(CN3CCOCC3)cs2)CC1	-6.3	14.3
O=C(O)C1CSC(c2cc(Cl)cc(Cl)c2O)N1 (configuration not stated)	0.4	91.0*
O=C(/C=C/c1ccco1)Nc1c2c(nn1-c1ccc(F)cc1)CSC2	0.6	98.0*
CC(=O)N1CCc2[nH]c3ccc(C(=O)NCCc4nc5ccccc5n4C)cc3c2C1	-1.9	14.2
O=C(C1CCN(c2ccncc2)CC1)N1CCN(c2cccc(C(F)(F)F)c2)CC1	0.8	6.9
Cc1ccc([N+](=O)[O-])cc1NC(=O)c1cc2ccccc2c(=O)o1	-10.0	-1.0
COc1ccc2sc(OC3CCN(C(=O)c4cncc(Br)c4)CC3)nc2c1	-13.8	4.5
SMILES	Pf apPOL inh	mHTT-CaM PPI inh
Cc1noc(CNC(=O)C2CCN(C(=O)Cc3cccs3)CC2)n1	-1.7	2.0
Cc1c(C(=O)NCC2CCCO2)sc2ncnc(N3CCN(c4ccccc4F)CC3)c12 (configuration not stated)	1.8	33.0
O=C1NC(=S)N/C1=C/c1ccc(-c2ccc3c(c2)C(=O)NC3=O)o1	.	54.9*
Cc1ccc(S(=O)(=O)Nc2ccc(NS(C)(=O)=O)cc2)cc1	-2.5	-0.5
Cn1nc(COCc2ccccc2)c2c1CCN(C(=O)COc1ccccc1)C2	-11.6	-4.0
Cc1ccc(C(=O)Nc2nnc3ccccn23)cc1	-7.5	24.0
CCOc1ccc(N2CC(c3nnc(NC(=O)C4CC4)o3)CC2=O)cc1 (configuration not stated)	-2.9	11.0
COc1ccc(NC(NC(=O)c2cccc(Cl)c2)C(Cl)(Cl)Cl)cc1 (configuration not stated)	-5.7	65.0*
Cc1nn(C(=O)c2cccs2)c(C)c1Sc1ccc(Br)cc1	-4.4	4.0
COC(=O)C(C)Oc1cc(C)cc2oc(=O)cc(-c3ccccc3)c12 (configuration not stated)	-3.6	-7.2
O=[N+]([O-])c1ccccc1S(=O)(=O)Nc1cccc(Cl)c1	-3.8	0.1
CCSc1nnc(-c2nn(C)c3c2CN(C(=O)c2cccc(F)c2)CC3)n1C	-2.7	-4.5
O=C1C(Nc2ccccc2)=CC(=NS(=O)(=O)c2cccs2)c2ccccc21	0.0	92.0*

Bioassay records: PubChem, University of Kansas High Throughput Screening Laboratory
